The values that follow come from the supplement of paper PMC9844399.

Where a name gives a salt, the structure may show the parent alone.
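Also: Hoechst-stained nuclei counted by automated confocal imaging of four fields per well in 384-well plates, with the robust Z-score based on the per-plate DMSO median and robust SD.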

The experiment deals with HeLa. The experiment in a line: nuclear count per well, robust Z-score vs DMSO; higher = more cells (less toxicity). The settings on record: 10 µM; 6 h.
Turning to `NC(=O)N1c2ccccc2C=Cc2ccccc21` [Carbamazepine], the “nuclear count per well” value was 0.823. For `COc1cc2ncnc(Nc3cccc(Cl)c3)c2cc1OC` [Tyrphostin AG 1478], the “nuclear count per well” value is -0.224. With `COc1ccccc1OCC(O)CN1CCN(CC(=O)Nc2c(C)cccc2C)CC1` (centres undefined), the “nuclear count per well” value is 0.151. The figure for `OCCN1CCN(CCCN2c3ccccc3Sc3ccc(Cl)cc32)CC1` [Perphenazine] is -0.371; for `CC(=O)N1CCN(c2ccc(OCC3COC(Cn4ccnc4)(c4ccc(Cl)cc4Cl)O3)cc2)CC1` (centres undefined) [Ketoconazole] it is 0.333; for `CNC(=O)c1cc(Oc2ccc(NC(=O)Nc3ccc(Cl)c(C(F)(F)F)c3)c(F)c2)ccn1` it is -0.767. Consider `CCCCC(=O)N(Cc1ccc(-c2ccccc2-c2nnn[nH]2)cc1)[C@H](C(=O)O)C(C)C` [Valsartan], for which the “nuclear count per well” value amounted to 2.15. As for `CNC(C)C1CCC(N)C(OC2C(N)CC(N)C(OC3OCC(C)(O)C(NC)C3O)C2O)O1` (centres undefined) [Gentamycin Sulfate], the figure is -0.303; as for `CNCC[C@@H](Oc1ccccc1C)c1ccccc1`, -0.742; as for `CC(COc1ccccc1)N(CCCl)Cc1ccccc1` (centres undefined), 0.58.

On to `Nc1ncnc2c1ncn2C1CCCO1` (centres undefined), for which the “nuclear count per well” value turned out to be 1.05.

As for `CCCCCCCCCCC/C=C\C/C=C\CCCC(=O)O` [Eicosa-5,8-dienoic acid (20:2 n-12)], the “nuclear count per well” value was -0.432.

With `CCC[C@H](N[C@@H](C)C(=O)N1[C@H](C(=O)O)C[C@@H]2CCCC[C@@H]21)C(=O)OCC` [Perindopril Erbumine], the “nuclear count per well” value is -1.42.

For the compound `CN(C)c1ccc(/C=C2/C(=O)Nc3ccccc32)cc1`, the “nuclear count per well” value was determined as 0.129. The figure for `CC(C(=O)O)c1ccc(-c2ccccc2)c(F)c1` (centres undefined) [Flurbiprofen] is 0.165; for `COc1nc(N)nc2c1ncn2[C@@H]1O[C@H](CO)[C@@H](O)[C@@H]1O` [Nelarabine] it is -0.434. As for `CN1CCN2c3ncccc3Cc3ccccc3C2C1` (centres undefined) [Mirtazapine], the figure is 0.384; as for `C=CC1=C(C(=O)O)N2C(=O)[C@@H](NC(=O)/C(=N\OCC(=O)O)c3csc(N)n3)[C@H]2SC1` [Cefixime], 1.49.

`C[N+](C)(C)CCOC(=O)CCC(=O)OCC[N+](C)(C)C`: the “nuclear count per well” value was -0.221. The figure for `COC(=O)Nc1nc2cc(C(=O)c3ccc(F)cc3)ccc2[nH]1` [Flubendazol] is -0.258.

Regarding `CC(=O)O[C@H]1C[C@@H]2CC[C@@H]3[C@H](CC[C@@]4(C)[C@H]3C[C@H]([N+]3(C)CCCCC3)[C@@H]4OC(C)=O)[C@@]2(C)C[C@@H]1N1CCCCC1` [Vecuronium Bromide], the “nuclear count per well” value is -1. As for `CC(=O)NC(C)(C)C(=O)N1CCC[C@H]1C(=O)NC(C)(C)C(=O)N[C@@H](C)C(=O)NC(C)(C)C(=O)N[C@@H](C)C(=O)N[C@@H](CCC(N)=O)C(=O)NC(C)(C)C(=O)N[C@H](C(=O)NC(C)(C)C(=O)NCC(=O)N[C@@H](CC(C)C)C(=O)NC(C)(C)C(=O)N1CCC[C@H]1C(=O)N[C@H](C(=O)NC(C)(C)C(=O)NC(C)(C)C(=O)N[C@@H](CCC(=O)O)C(=O)N[C@@H](CCC(N)=O)C(=O)N[C@H](CO)Cc1ccccc1)C(C)C)C(C)C` [Alamethicin], the figure is 0.383; as for `CCCCC[C@H](O)/C=C/C=C\C/C=C\C/C=C\CCCC(=O)O`, 0.645; as for `OCCn1cc(-c2ccc3c(c2)CC/C3=N\O)c(-c2ccncc2)n1`, -1.12. As for `CCCCC/C=C\C/C=C\CCCCCCCC(=O)O` [Linoleic acid], the figure is -0.54. With `O=C(O)c1cc(-c2ccc(F)cc2F)ccc1O` [Diflunisal], the “nuclear count per well” value was -0.935. As for `OC[C@H]1O[C@@H](O[C@@H]2[C@@H](CO)OC(O)(CO)[C@H]2O)[C@H](O)[C@@H](O)[C@H]1O` (mixture of isomers) [Lactulose], the figure is 0.314; as for `Cc1[nH]c2ccccc2c1CCNC(=O)c1ccccc1F`, -0.994; as for `NCCCC(N)(C(=O)O)C(F)F` (centres undefined), 0.81. As to `CCOC(=O)[C@H](CCc1ccccc1)N[C@@H](C)C(=O)N1CCC[C@H]1C(=O)O` [Enalapril], the “nuclear count per well” value was determined as 0.499. As to `Cn1c(=O)c2c(ncn2C)n(C)c1=O` [Caffeine], the “nuclear count per well” value was -1.27.

For the compound `Cn1cnc([N+](=O)[O-])c1Sc1ncnc2[nH]cnc12` [Azathioprine], the “nuclear count per well” value came to 0.686. As for `O=C(NCCN1CCC(n2c(=O)[nH]c3cc(Cl)ccc32)CC1)c1ccc(F)cc1` [Halopemide], the figure is -1.19. As for `CCC1(C)CC(=O)NC1=O` (centres undefined) [Ethosuximide], the figure is 0.19; as for `CC#C[C@]1(O)CC[C@H]2[C@@H]3CCC4=CC(=O)CCC4=C3[C@@H](c3ccc(N(C)C)cc3)C[C@@]21C` [Mifepristone], -0.723; as for `CC1(C)S[C@@H]2[C@H](NC(=O)COc3ccccc3)C(=O)N2[C@H]1C(=O)O` [Penicillin V Potassium], -0.676.

With `NNCCc1ccccc1` [Phenelzine Sulfate], the “nuclear count per well” value was 0.336. Turning to `CC(C)OC(=O)CCC/C=C\C[C@@H]1[C@@H](CC[C@@H](O)CCc2ccccc2)[C@H](O)C[C@@H]1O` [Latanoprost], the “nuclear count per well” value was 0.224. As for `COc1ccc2cc1Oc1ccc(cc1)C[C@H]1c3cc(c(OC)cc3CCN1C)Oc1c(OC)c(OC)cc3c1[C@H](C2)N(C)CC3` [Tetrandine], the figure is 1.11.
